In PubChem BioAssay:
A number with no mark means an inactive call. This is one part of the list. Activity calls are given as the source filed them.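 Rule for the calls, unless noted: active = activation above the solvent-only control well mean plus 3 SD, set per plate batch (cut at about 110% in these data); inactive = the rest.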

Assays:
[1] = potentiators of IFN-gamma STAT1 reporter activity – cell-based, HTS, luciferase reporter, confirmation (AID 1262;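 active = activation above a set limit carried over from the earlier primary STAT1 screen, cut at about 140% in these data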;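 note: simple ratio to median IFN-gamma plus DMSO wells so 0% means no light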); details: NIH 3T3 STAT1-luciferase reporter, IFN-gamma potentiation, luminescence; at 5.7 µM; active compounds read high; 100% = IFN-gamma EC80 alone, no compound
[2] = enhancement of NF-kB transcriptional signalling – cell-based, HEK293T, luciferase luminescence, TNF-alpha, counter-screen for STAT1 activator project (AID 1306;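 active = activation above the mean of solvent-only control wells plus 3 SD, set per campaign, cut at about 130% in these data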;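 note: TNF-alpha given at a submaximal dose yielding about 80% of full reporter signal; values are well signal over median control so 100% means no change and 0% no light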); details: HEK293T NF-kB luciferase reporter, TNF-alpha stimulated, at 5.7 µM, active compounds read high, 100% = TNF-alpha with vehicle only
[3] = target: Signal transducer and activator of transcription 3 (Homo sapiens) (UniProt P40763); assay: enhancers of IL-6 STAT3 transcription – U3A cells, luciferase, luminescence, counter-screen for STAT1 activator project, confirmation (AID 1316); details: U3A cells STAT3-luciferase reporter, IL-6, luminescence; at 5.7 µM; active compounds read high; 100 = IL-6 alone, no compound effect; cells lack STAT1;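 note: 0% = no luminescence and 100% = median IL-6 plus DMSO wells; higher means more STAT3 reporter activation so hits are non-selective activators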
[4] = target: Serine protease HTRA1 (Homo sapiens) (UniProt Q92743); assay: confirming inhibition of human HTRA1 – biochemical, fluorescence polarization, confirmation (AID 540248;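 active = mean inhibition over three repeats above a set limit taken from the earlier primary screen, cut at about 37% in these data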;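 note: 0% = HTRA1 with DMSO and 100% = wells lacking HTRA1; inhibitors block probe binding so polarization drops and inhibition rises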); details: recombinant HTRA1, FP-rhodamine activity-based probe, at 5.96 µM, active compounds read high
[5] = StAR promoter reporter inhibitors, counter-screen for LRH-1 inverse agonist project, cell-based, luminescence, high throughput (AID 651611; in the data active = inhibition above about 28%); details: StAR promoter luciferase reporter counterscreen, at 3.6 µM, active compounds read high
[6] = target: Nuclear receptor subfamily 5 group A member 2 (Homo sapiens) (UniProt O00482); assay: NR5A2 activity suppression in reporter cells – cell-based, luminescence, confirmation (AID 651613; in the data active = inhibition above about 42%;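 note: HEK293T cells co-transfected with LRH-1 and StAR promoter luciferase reporter; 0% = vehicle wells and 100% = parental cells lacking receptor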); details: cell-based LRH-1 luciferase reporter, inverse agonism; at 3.6 µM; active compounds read high
[7] = target: Steroidogenic factor 1 (Homo sapiens) (UniProt Q13285); assay: inverse agonism at SF1 nuclear receptor – cell-based, luminescence, high throughput, counter-screen for LRH-1 inverse agonist project (AID 651614; in the data active = inhibition above about 44%;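 note: cells cotransfected with StAR promoter reporter and SF1 expression vector; 0% = vehicle on cells with receptor and 100% = vehicle on cells lacking receptor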); details: cell-based SF1 luciferase reporter, at 3.6 µM, active compounds read high
[8] = compounds suppressing VP16-driven luciferase signal – cell-based, luminescence, high throughput, counter-screen for LRH-1 inverse agonist project (AID 651615; in the data active = inhibition above about 33%); details: Gal4-VP16 luciferase reporter cells, at 3.6 µM, active compounds read high
[9] = BSA probe fluorescence interference – biochemical, TAMRA-labeled BSA, counter-screen for TCR-CD3 interaction inhibitor project (AID 652035; in the data active = inhibition above about 23%;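 note: 0% = buffer low control and 100% = reference high control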); details: TAMRA-labeled BSA probe fluorescence counterscreen; at 9.4 µM; active compounds read high
[10] = test system: T-cell receptor (TCR)-CD3 interaction, human; assay: blockers of TCR binding to CD3 – biochemical, fluorescence, TAMRA-labeled TCR probe, confirmation (AID 652036; in the data active = inhibition above about 19%); details: TAMRA-labeled TCR probe fluorescence binding assay; at 9.4 µM; active compounds read high
[11] = target: (Lyso)-N-acylphosphatidylethanolamine lipase (Mus musculus) (UniProt Q8VD66); assay: mouse ABHD4 hydrolase blockers, triplicate – biochemical, fluorescence polarization, confirmation (AID 720658;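 active = mean inhibition across replicates above the hit cutoff set in the primary screen, cut at about 30% in these data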;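 note: 0% = wild-type ABHD4 with DMSO and 100% = catalytically dead S159A mutant with DMSO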); details: purified mABHD4, FP-Rh probe fluorescence polarization; at 8.92 µM; active compounds read high
[12] = test system: HIV-1 integrase (multimerization); assay: stimulation of HIV-1 integrase oligomerization – biochemical, TR-FRET, counter-screen for LEDGF/p75 integration inhibitor project (AID 1053131; in the data active = activation above about 8.9%); details: TR-FRET HIV-1 integrase multimerization, at 7.7 µM, active compounds read high
[13] = compounds disturbing TR-FRET signal readout – biochemical, HIV-1 IN multimerization, artefact control for LEDGF/p75-dependent integration inhibitor project, confirmation (AID 1053135;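 active = inhibition above the mean over all tested compounds plus 3 SD, which no compound reached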;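 note: 0% = integrase with antibodies and DMSO and 100% = antibodies without integrase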); details: TR-FRET optical interference counterscreen, at 7.7 µM, active compounds read high
[14] = test system: HIV-1 integrase / human LEDGF/p75 complex; assay: blockers of LEDGF/p75-dependent integrase activity – biochemical, TR-FRET, confirmation (AID 1053136; in the data active = inhibition above about 14%); details: TR-FRET LEDGF/p75-dependent HIV-1 integration, at 3.7 µM, active compounds read high
[15] = test system: TLR4-MyD88 interaction (human), BLA complementation; assay: disruptors of TLR4 binding to MyD88 – cell-based, HeLa CL3-4, BLA complementation, FRET ratio, confirmation (AID 941;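 active = mean inhibition across three repeat runs above about 25% carried over from the earlier screen, limit read from the data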;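 note: plate controls were DMSO only for no effect and clavulanic acid blocking BLA at full dose for full effect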); details: CCF4 FRET ratio, at 8.4 µM, active compounds read high
[16] = BLA reporter interference in HeLa cells – cell-based, full-length BLA, CCF4 FRET ratio, artefact control for TLR4-MyD88 binding inhibitor project, confirmation (AID 1237;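 active = mean inhibition over three repeats above about 26% taken from the earlier screen, limit read from the data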;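 note: HeLa cells stably expressing beta-lactamase reporter as counterscreen for TLR4-MyD88 inhibitors; 0% = DMSO and 100% = clavulanic acid full inhibition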); details: at 8.4 µM, active compounds read high
[17] = target: Insulin-degrading enzyme (Homo sapiens) (UniProt P14735); assay: cellular IDE Abeta-cleavage inhibition – fluorescence polarization, HEK cells, FAbetaB substrate, confirmation (AID 435028;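 active = mean inhibition across triplicate wells above the cutoff set by the earlier primary insulin-degrading enzyme screen, cut at about 16% in these data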;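 note: 0% = DMSO wells and 100% = 60 µM reference IDE inhibitor Ii1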); details: at 5.59 µM, active compounds read high
[18] = HEK cell viability loss – luminescence, cytotoxicity control for IDE inhibitor project (AID 449730; in the data active = inhibition above about 22%;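 note: 0% = vehicle wells and 100% = reference cytotoxic drug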); details: HEK293 cytotoxicity, ATP luminescence; at 5.59 µM; active compounds read high
[19] = target: Receptor-interacting serine/threonine-protein kinase 2 (Homo sapiens) (UniProt O43353); assay: inhibitors of RIPK2 association with NOD2 – fluorescence, CHO cells, BLA complementation, triplicate, confirmation (AID 624370;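 active = mean inhibition across replicates above a set limit taken from the earlier primary screen, cut at about 21% in these data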;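 note: 0% = DMSO-only wells and the high end = clavulanate BLA-blocked wells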); details: CCF4 FRET, at 4.98 µM, active compounds read high
[20] = BLA reporter readout interference – cell-based, CHO-K1 CMV-bla, CCF4 FRET, fluorescence, artefact control for NOD2-RIPK2 interaction inhibitor project, confirmation (AID 624371;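 active = mean inhibition above the low-control mean inhibition plus three low-control SD, cut at about 11% in these data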;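 note: 0% = DMSO only wells and 100% = clavulanate high control wells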); details: CCF4 FRET ratio, counterscreen, at 4.98 µM, active compounds read high
[21] = test system: Fam108b (Abhd17b) serine hydrolase [Mus musculus]; assay: inhibition of Fam108b (Abhd17b) hydrolase – biochemical, fluorescence polarization, triplicate, counter-screen for RBBP9 inhibitor project, confirmation (AID 1978;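 active = inhibition above a limit from the primary screen, the mean over all compounds plus 3 SD, cut at about 19% in these data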;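 note: 0% = median of active Fam108b wells and 100% = catalytically dead S170A mutant; inhibitors free the probe so polarization falls as inhibition rises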); details: recombinant Fam108b, FP-Rh probe fluorescence polarization; at 9.51 µM; active compounds read high
[22] = target: Toll-like receptor 9 (Homo sapiens) (UniProt Q9NR96); assay: disruptors of TLR9 binding to MyD88 – cell-based, CHO, BLA complementation, fluorescence, triplicate, confirmation (AID 540250;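 active = mean inhibition across three repeats above about 21% taken from the earlier screen, limit read from the data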;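 note: blue over green emission ratio reports constitutive TLR9 MyD88 association via BLA complementation; 0% = DMSO vehicle wells and 100% = clavulanate BLA inhibitor wells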); details: CCF4 FRET ratio, at 4.98 µM, active compounds read high
[23] = BLA reporter readout interference – cell-based, fluorescence, artefact control for TLR9-MyD88 binding inhibitor project (AID 540251;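 active = mean inhibition above a 50% cutoff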;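 note: counterscreen of TLR9-MyD88 hits on CMV-driven BLA in CHO-K1 cells; 0% = DMSO alone and 100% = clavulanate blocking BLA; higher means less blue over green ratio so more BLA blockade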); details: CHO-BLA cells, CCF4 FRET ratio, at 4.98 µM, active compounds read high
[24] = CHO cell viability loss – luminescence, single concentration, cytotoxicity control for TLR9-MyD88 binding inhibitor project (AID 588336; in the data active = inhibition above about 11%); details: TLR9-MyD88 CHO cells cytotoxicity, at 4.98 µM, active compounds read high

Chain of Receptor-interacting serine/threonine-protein kinase 2 (Homo sapiens) (O43353 whole entry, looked up): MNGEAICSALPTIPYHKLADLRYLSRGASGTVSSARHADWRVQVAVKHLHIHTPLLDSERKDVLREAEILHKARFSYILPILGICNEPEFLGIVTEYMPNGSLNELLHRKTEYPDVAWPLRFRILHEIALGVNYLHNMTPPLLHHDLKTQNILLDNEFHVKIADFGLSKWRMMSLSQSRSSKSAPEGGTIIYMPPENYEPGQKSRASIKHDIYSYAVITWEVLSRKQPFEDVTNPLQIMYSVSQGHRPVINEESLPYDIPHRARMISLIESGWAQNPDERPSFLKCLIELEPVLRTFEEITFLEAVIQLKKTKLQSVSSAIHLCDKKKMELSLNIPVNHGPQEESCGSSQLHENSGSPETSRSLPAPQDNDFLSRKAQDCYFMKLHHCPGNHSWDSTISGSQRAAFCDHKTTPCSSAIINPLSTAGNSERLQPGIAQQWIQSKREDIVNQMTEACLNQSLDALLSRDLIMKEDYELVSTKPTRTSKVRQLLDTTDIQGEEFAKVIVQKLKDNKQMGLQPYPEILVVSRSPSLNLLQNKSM
Chain of Insulin-degrading enzyme (Homo sapiens) (P14735 whole entry, looked up): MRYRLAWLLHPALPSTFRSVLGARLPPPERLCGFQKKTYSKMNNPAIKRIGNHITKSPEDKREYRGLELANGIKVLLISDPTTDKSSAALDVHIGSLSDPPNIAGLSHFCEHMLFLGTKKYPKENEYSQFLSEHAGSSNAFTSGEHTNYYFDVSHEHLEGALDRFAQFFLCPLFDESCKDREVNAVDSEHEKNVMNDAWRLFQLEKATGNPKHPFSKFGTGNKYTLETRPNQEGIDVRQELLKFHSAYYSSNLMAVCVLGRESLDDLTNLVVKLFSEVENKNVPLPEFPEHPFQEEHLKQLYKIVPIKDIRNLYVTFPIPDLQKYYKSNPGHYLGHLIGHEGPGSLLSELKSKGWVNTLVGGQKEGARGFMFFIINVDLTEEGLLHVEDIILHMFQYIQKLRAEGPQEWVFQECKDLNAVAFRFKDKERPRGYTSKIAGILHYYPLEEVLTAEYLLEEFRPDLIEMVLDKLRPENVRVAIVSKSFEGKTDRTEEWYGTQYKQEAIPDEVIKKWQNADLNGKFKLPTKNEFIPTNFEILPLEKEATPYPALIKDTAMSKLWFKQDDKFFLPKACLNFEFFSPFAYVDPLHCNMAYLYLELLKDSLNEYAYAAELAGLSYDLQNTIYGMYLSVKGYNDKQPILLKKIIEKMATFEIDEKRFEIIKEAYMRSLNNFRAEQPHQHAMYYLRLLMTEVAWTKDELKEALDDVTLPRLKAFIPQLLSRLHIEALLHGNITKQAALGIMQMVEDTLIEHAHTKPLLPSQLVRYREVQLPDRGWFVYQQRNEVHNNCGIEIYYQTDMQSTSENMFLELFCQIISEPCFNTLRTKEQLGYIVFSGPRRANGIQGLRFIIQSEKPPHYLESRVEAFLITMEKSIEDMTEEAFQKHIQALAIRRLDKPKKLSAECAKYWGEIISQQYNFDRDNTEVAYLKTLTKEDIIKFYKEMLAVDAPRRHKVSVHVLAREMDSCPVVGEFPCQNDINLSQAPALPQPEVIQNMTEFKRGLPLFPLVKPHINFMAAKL
Chain of Nuclear receptor subfamily 5 group A member 2 (Homo sapiens) (O00482 whole entry, looked up): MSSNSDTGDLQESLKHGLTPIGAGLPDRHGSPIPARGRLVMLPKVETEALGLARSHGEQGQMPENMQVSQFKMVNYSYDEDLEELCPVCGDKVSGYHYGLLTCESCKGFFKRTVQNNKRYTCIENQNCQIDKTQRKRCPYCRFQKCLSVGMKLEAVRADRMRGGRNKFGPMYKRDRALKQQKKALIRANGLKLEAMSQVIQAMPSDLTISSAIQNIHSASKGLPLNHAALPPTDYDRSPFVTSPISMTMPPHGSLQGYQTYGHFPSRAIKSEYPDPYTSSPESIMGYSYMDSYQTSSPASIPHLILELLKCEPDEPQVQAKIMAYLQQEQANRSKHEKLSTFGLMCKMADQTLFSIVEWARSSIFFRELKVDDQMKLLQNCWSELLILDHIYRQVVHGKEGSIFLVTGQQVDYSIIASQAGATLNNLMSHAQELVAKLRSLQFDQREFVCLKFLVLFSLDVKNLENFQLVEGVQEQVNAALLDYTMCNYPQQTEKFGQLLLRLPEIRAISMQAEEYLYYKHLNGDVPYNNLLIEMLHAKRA
Chain of Toll-like receptor 9 (Homo sapiens) (Q9NR96 whole entry, looked up): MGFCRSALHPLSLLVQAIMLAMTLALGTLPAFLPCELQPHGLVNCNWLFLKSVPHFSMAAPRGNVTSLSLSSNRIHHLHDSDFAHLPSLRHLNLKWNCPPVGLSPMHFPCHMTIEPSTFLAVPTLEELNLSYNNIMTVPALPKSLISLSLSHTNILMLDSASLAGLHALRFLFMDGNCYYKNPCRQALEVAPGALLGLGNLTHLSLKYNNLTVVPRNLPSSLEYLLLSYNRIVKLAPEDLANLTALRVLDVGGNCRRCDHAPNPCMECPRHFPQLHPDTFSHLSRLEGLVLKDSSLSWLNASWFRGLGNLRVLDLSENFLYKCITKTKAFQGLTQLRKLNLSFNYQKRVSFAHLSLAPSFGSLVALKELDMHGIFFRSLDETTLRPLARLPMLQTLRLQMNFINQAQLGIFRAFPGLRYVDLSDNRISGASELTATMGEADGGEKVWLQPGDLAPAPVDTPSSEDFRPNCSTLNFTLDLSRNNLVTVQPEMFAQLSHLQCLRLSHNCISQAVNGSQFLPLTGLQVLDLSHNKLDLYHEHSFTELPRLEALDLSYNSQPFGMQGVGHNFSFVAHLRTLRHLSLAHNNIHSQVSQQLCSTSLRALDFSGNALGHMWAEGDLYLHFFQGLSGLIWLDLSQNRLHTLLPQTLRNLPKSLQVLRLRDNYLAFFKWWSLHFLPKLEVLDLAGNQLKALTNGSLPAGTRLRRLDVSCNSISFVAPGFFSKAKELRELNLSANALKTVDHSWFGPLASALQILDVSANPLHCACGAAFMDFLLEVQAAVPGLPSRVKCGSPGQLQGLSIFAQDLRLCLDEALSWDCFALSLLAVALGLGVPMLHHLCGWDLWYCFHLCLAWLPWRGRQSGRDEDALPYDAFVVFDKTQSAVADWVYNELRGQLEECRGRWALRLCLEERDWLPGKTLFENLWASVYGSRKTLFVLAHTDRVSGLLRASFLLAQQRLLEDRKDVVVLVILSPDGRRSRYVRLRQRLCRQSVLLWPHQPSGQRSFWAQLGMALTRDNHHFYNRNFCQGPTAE
Chain of Steroidogenic factor 1 (Homo sapiens) (Q13285 whole entry, looked up, the tested form may be a part): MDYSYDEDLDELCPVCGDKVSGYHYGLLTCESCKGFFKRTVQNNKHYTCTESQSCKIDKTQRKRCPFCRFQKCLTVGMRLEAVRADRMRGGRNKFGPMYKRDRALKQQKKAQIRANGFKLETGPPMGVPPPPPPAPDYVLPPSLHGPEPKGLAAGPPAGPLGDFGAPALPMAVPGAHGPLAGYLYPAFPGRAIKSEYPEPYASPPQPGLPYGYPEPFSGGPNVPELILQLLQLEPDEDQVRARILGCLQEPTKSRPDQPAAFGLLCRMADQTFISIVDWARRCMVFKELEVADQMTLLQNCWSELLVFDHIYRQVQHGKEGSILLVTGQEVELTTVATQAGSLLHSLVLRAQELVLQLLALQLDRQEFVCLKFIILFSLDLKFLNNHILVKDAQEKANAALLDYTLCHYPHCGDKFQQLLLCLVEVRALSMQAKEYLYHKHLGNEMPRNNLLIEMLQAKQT
Chain of (Lyso)-N-acylphosphatidylethanolamine lipase (Mus musculus) (Q8VD66 whole entry, looked up): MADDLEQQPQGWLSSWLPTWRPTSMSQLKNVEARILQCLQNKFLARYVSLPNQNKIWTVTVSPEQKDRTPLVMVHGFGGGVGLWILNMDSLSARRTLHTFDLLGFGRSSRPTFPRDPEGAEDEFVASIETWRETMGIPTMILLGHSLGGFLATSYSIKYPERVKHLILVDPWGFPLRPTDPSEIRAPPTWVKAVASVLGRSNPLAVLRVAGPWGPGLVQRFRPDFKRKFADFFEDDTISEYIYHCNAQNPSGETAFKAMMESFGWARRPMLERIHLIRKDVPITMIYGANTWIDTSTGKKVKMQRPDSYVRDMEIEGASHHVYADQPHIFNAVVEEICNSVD

Q: With `Cc1[nH]n(-c2ccccc2)c(=O)c1/C=N/NC(=O)c1ccoc1C` as the compound, how does the activation (% of control) [1] read?
A: 120%

Q: What about the activation (% of control) [2] of the same compound?
A: 117%

Q: What about the activation (% of control) [3] of the same compound?
A: 108%

Q: With `NC1=CC(=O)C(=O)c2cccnc21` as the compound, how does the inhibition [4] read?
A: 24.5%

Q: And the inhibition [5]?
A: 35.9% (active)

Q: What about the inhibition [6] of the same compound?
A: 47.5% (active)

Q: What about the inhibition [7] of the same compound?
A: 45.5% (active)

Q: And the inhibition [8]?
A: 8.35%

Q: And the inhibition [9]?
A: 6.36%

Q: And the inhibition [10]?
A: 11.5%

Q: What about the inhibition [11] of the same compound?
A: 68.3% (active)

Q: What about the activation [12] of the same compound?
A: 45.1% (active)

Q: And the inhibition [13]?
A: -160%

Q: And the inhibition [14]?
A: 79.9% (active)

Q: Which results are given for `O=C(/C=C/c1ccc(N2CCOCC2)cc1)c1ccccc1`?
A: inhibition [15]: 21.1%; inhibition [16]: 45.8% (active); inhibition [17]: 14.1%; inhibition [18]: 15.4%; inhibition [19]: 29% (active); inhibition [20]: 31.2% (active)

Q: With `Cc1ccc(NC(=O)Nc2ccc3oc(C)nc3c2)cc1` as the compound, how does the activation (% of control) [1] read?
A: 200% (active)

Q: And the activation (% of control) [2]?
A: 128%

Q: And the activation (% of control) [3]?
A: 102%

Q: With `CC(=O)c1sc(N/N=C\c2ccc(C)cc2)nc1C` as the compound, how does the activation (% of control) [1] read?
A: 191% (active)

Q: What about the activation (% of control) [2] of the same compound?
A: 143% (active)

Q: What about the activation (% of control) [3] of the same compound?
A: 107%

Q: For `Cc1cccc(COc2ccccc2/C=N/Nc2ccc([N+](=O)[O-])cc2)c1`, which inhibition [15] is on record?
A: 16.9%

Q: What about the inhibition [16] of the same compound?
A: 36.9% (active)

Q: And the inhibition [21]?
A: 9.96%

Q: And the inhibition [22]?
A: 20.3%

Q: And the inhibition [23]?
A: 23.3%

Q: And the inhibition [24]?
A: -1.39%

Q: What about the inhibition [19] of the same compound?
A: 44.2% (active)

Q: And the inhibition [20]?
A: 50.4% (active)
